The list is not random: actives were taken first. Their share in the collection is about 4.7%.
D1 antagonist: Antagonist of Human D 1 Dopamine Receptor: qHTS; D(1A) dopamine receptor (Homo sapiens), P21728; HEK293 TREx D1 cells, calcium flux, dopamine EC80; hits give low values; activity change, negative = inhibition, % at 10 µM; 360,000 tested, 3.2% active; in the data active means activity change below about -30%; further: on the % scale 0 is the no-effect control and ±100 the full control effect
Target sequence (P21728 whole entry, looked up): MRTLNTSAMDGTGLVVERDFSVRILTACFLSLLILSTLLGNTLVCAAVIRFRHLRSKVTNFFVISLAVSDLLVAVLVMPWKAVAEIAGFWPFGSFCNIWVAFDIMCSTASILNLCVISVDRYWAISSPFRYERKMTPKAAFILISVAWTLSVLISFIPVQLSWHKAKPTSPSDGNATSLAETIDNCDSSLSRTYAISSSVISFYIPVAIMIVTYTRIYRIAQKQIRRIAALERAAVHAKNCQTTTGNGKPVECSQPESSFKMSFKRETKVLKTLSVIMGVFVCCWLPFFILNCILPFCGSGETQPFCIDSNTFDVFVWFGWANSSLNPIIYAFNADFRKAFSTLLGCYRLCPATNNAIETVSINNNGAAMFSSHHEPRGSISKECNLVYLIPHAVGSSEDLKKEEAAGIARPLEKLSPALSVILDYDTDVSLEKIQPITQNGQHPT
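Antagonism measured as reduced calcium response to an EC80 dopamine addition following 180 s compound pre-read; cells were inducible HEK293 Trex D1 plated overnight at 30 C, read kinetically at 1 cycle/sec.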
D1 PAM: Potentiators of Human D1 Dopamine Receptor: qHTS; potentiation, % at 10 µM; D(1A) dopamine receptor (Homo sapiens), P21728; AID 504651, 2011; 360,000 tested, 0.036% active; HEK293 TREx D1 cells, calcium flux, dopamine EC20 potentiation; in the data active means potentiation above about 30%; further: 0% is about no effect
D1 agonist: Allosteric Agonists of the Human D1 Dopamine Receptor: qHTS | HEK293 T-REx D1 cells, calcium flux, agonist mode | activation, % at 2 µM | D(1A) dopamine receptor (Homo sapiens), P21728 | 360,000 tested, 1% active; further: 0% is about no effect
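Tetracycline-induced HEK293 TREx D1 cells, force-coupled to calcium signalling, were dye-loaded with a no-wash calcium kit. Compound was pin-added after a 10 s baseline. Fluorescence was read kinetically at 1 cycle/s for 180 s, with calcium rises flagged as agonism.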
TRHR ag: qHTS for Small Molecule Agonists and Allosteric Enhancers of Human TRH Receptor: Primary Screen for Agonists | Thyrotropin-releasing hormone receptor (Homo sapiens), P34981 | TRHR cells, calcium flux fluo-8, FDSS agonist mode | activation, % at 2 µM | 360,000 tested, 0.18% active; further: 0% is about no effect
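In this calcium-flux screen, cells bearing human TRHR are dye-loaded with fluo-8, baselined for 10 cycles, then exposed to library compounds; positive kinetic calcium responses during the agonist phase mark hits, with TRH as control.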
TRHR enhancer: qHTS for Small Molecule Agonists and Allosteric Enhancers of Human TRH Receptor: Primary Screen for Enhancers | 360,000 tested, 0.66% active | TRHR cells, fluo-8 calcium fluorescence, EC20 TRH enhancement | AID 493056, 2011 | enhancement, % at 2 µM; in the data active means enhancement above about 30%; further: 0% is about no effect
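TRHR-expressing cells loaded with fluo-8 calcium dye were read kinetically (ex 480/em 530) during compound addition, then stimulated with an EC20 of TRH (10 nM final). Enhancement of the Gq-mediated intracellular calcium response was scored.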
Starred values were filed as active, the others as inactive; / = not tested or not shown. Unless noted, no stated cut-off is given here; in the data, active means activation above about 30%; inactive means the rest.

SMILES | D1 antagonist | D1 PAM | D1 agonist | TRHR ag | TRHR enhancer
O=C(CN(C(=O)c1csnn1)c1cccc(Cl)c1)NCCc1ccccc1 | -2 | / | 2 | 1 | -8
Cc1cccc(Cn2cc(S(=O)(=O)c3ccccc3)c(=O)c3cc(F)c(N4CCOCC4)cc32)c1 | -5 | -3 | -2 | 1 | 38*
NC(=O)c1ccc(NC(=O)COC(=O)/C=C/c2ccc3c(c2)OCO3)cc1 | -41* | 1 | 8 | 4 | -2
CCOC(=O)c1c(C)sc(-c2c(-c3cc(C)ccc3C)[nH]c3c2c(=O)[nH]c(=O)n3C)c1O | 12 | 1 | 20 | 8 | -4
COc1ccc(CNc2nc3ccccc3n2CCN2CCCCC2)cc1 | / | -4 | 5 | 0 | -3
Cc1cc(C)c2c(n1)nn1c(C)c(CCC(=O)NCc3ccccc3Cl)c(C)nc21 | 2 | 1 | 0 | -2 | -1
CCOc1ccc(-n2c(=O)c3c(C)c(C)sc3n(Cc3cc(=O)n4cc(Cl)ccc4n3)c2=O)cc1 | -42* | 1 | -1 | -1 | 9
Cn1cc(CN(C(=O)Nc2ccccc2)C2CCCCC2)c2ccccc21 | 10 | 0 | -1 | 0 | 3
C#CCOCCOCCOCCNc1nc(N2CCN(C(=O)[C@H]([C@@H](C)CC)n3cc([C@@H](N)CC(C)C)nn3)CC2)nc(N2CCN(C(=O)[C@H](CCCCN)n3cc([C@@H](N)C(C)CC)nn3)CC2)n1 (stereo not given in full) | 5 | -2 | -1 | 0 | -8
O=C(C1=C(O)C(=O)N(CCN2CCOCC2)C1c1ccc([N+](=O)[O-])cc1)c1cccs1 (stereo not given) | -75* | -1 | 2 | 1 | -6
CC(OC(=O)c1ccc2ccccc2c1)C(=O)N(C)Cc1ccccc1 (stereo not given) | -24 | -1 | 3 | 0 | 22
CSc1ccc(CN2CCN(C3CCCC3)C(CCO)C2)cc1 (stereo not given) | 24 | 1 | 2 | 0 | 2
CN(CC(=O)NCC1CCCCC1)CC(=O)Nc1ccc(F)cc1 | -1 | 0 | 0 | 0 | 4
Oc1ccccc1-c1nc(NC2CCCC2)c2ccccc2n1 | -7 | -2 | 9 | -1 | 31*
CCOC(=O)N1CCC(NC(=O)CCCC(=O)O)CC1 | -33* | -4 | 3 | -1 | -1
C=CCn1c(=N)n(CC(=O)c2ccc(Br)cc2)c2ccccc21 | -18 | 3 | 0 | 0 | -3
COc1ccc(Cl)cc1NC(=O)Cn1cc(C(=O)c2ccc(C)cc2)c(=O)c2ccc(C)nc21 | 20 | 7 | 3 | 1 | 10
COc1cc(Nc2cc(C)nc3ncnn23)cc(OC)c1OC | -31* | -14 | 0 | 0 | -25
Cc1ccc(CC(=O)Nc2c(C(=O)N3CCN(c4ccccc4F)CC3)oc3ccccc23)cc1 | -14 | 0 | 0 | -1 | 0
COc1ccc(-n2c(C)nc(=O)c(-c3ccccc3)c2C)cc1 | 16 | 2 | -2 | 0 | -3
CCc1ccccc1NC(=O)CCCn1c(=O)c2cccn2c2ccccc21 | 7 | -5 | 5 | -1 | 4
CCC(=O)N1CCc2cc(-c3csc(NC(=O)c4ccco4)n3)ccc21 | -2 | -3 | 0 | -1 | 11
Cc1ccc(C2(C)NC(=O)N(CC(=O)Nc3ccccc3N3CCCCC3)C2=O)cc1 (stereo not given) | 35 | 5 | 13 | 0 | 1
Cc1[nH]c2ccccc2c1SCC(=O)N1CCC(C)CC1 | -49* | -3 | 0 | -1 | 0
CC1(C)CC(=O)C2=C(C1)Nc1ccccc1S2 | -16 | -5 | 2 | 0 | -3
SMILES | D1 antagonist | D1 PAM | D1 agonist | TRHR ag | TRHR enhancer
N#C/C(=N\Nc1cccc([N+](=O)[O-])c1)C(=O)c1ccc(Br)cc1 | -34* | -3 | 21 | 1 | -6
C#CCOCCOCCOCCNc1nc(N2CCN(C(=O)CCCCCCCCCCNC(=O)[C@@H](CCC(=O)O)n3cc(CCCCCN)nn3)CC2)nc(N2CCN(C(=O)CCCCCCCCCCNC(=O)[C@H]([C@@H](C)CC)n3cc(CCCCCN)nn3)CC2)n1 | 54 | 37* | 19 | 0 | -4
CCSc1nc(-c2ccc(OC)cc2)nc2c1Cc1c(CO)cnc(C)c1O2 | -4 | -2 | 1 | -1 | 9
CCOc1ccc(-n2c(SC(C)C(=O)OC)nc3c([nH]c4ccccc43)c2=O)cc1 (stereo not given) | 17 | -3 | 1 | 0 | 5
Cc1ccc(-n2c(C)cc(/C=N/Nc3ccc([N+](=O)[O-])cn3)c2C)cc1 | -46* | -11 | 6 | 2 | -4
CCCCCCN1C=CC=C/C1=C/C=C(C#N)C#N | 6 | 3 | 132* | 25 | -6
O=C(COC(=O)[C@@H]1CC(O)CN1S(=O)(=O)c1ccccc1[N+](=O)[O-])Nc1ccc2ccccc2c1 (stereo not given in full) | -32* | -7 | 2 | 0 | -6
O=C(Nc1ccc(N2CCOCC2)cc1)Nc1ccc(Cl)c(Cl)c1 | -31* | -4 | 17 | 1 | -1
O=C(NCCc1ccc2c(c1)OCCO2)c1cccc(S(=O)(=O)N2CCCC2)c1 | 6 | -1 | 0 | 0 | -9
CC(NC(=O)C12CC3CC(CC(C3)C1)C2)c1ccc(F)cc1 (stereo not given) | -51* | 9 | -3 | -1 | -1
COc1ccc(C(=O)c2ccc(Br)cc2)c2ccccc12 | -40* | -6 | 0 | 0 | -22
CC(=O)c1ccc(N2CCN(C(=O)CCS(=O)(=O)c3ccc4c(c3)oc(=O)n4C)CC2)cc1 | 7 | -1 | 2 | 0 | -7
O=C(OCc1nnc(-c2ccc(Cl)cc2)o1)C12CC3CC(CC(O)(C3)C1)C2 | -75* | -8 | 8 | 0 | -4
C=CCn1c(-c2cccs2)nc2ccccc21 | -52* | -11 | 0 | -2 | 7
CCc1ccc(NC(=O)c2ccc(-c3ccccc3)s2)cc1 | -6 | -3 | 3 | -1 | -2
COC(=O)c1ccccc1NC(=O)Cn1cnc2cc(C)c(C)cc21 | -16 | -4 | 38* | 0 | 0
CC(C)Nc1nc2c(S(=O)(=O)c3cccc(Cl)c3)nnn2c2ccsc12 | -57* | -8 | 2 | 1 | -18
CC(=O)Nc1ccc(S(=O)(=O)Nc2nc3ccccc3nc2Nc2ccc3ccccc3c2)cc1 | -2 | -3 | 5 | 2 | 3
O=C(OCC(=O)C12CC3CC(CC(C3)C1)C2)c1ccc(O)cc1O | -1 | 43* | 93* | 0 | -6
Cc1noc(C)c1COc1ccccc1C(=O)N(C)CC(=O)Nc1ccc(F)cc1 | -21 | 34* | 1 | 0 | 3
Clc1cccc(/C=N/Nc2ncnc3ccccc23)c1 | 4 | 1 | -1 | 0 | 31*
N#CC1=C(N)N(c2cccc(Cl)c2)C2=C(C(=O)CCC2)C1c1cc(CN2CCOCC2)cs1 (stereo not given) | 7 | 1 | 1 | -2 | -4
CCOc1cc(C(=O)Nc2ccc3oc(-c4ccc(CC)cc4)nc3c2)cc(OCC)c1OCC | -11 | 0 | 4 | 1 | 36*
COc1ccc(C(=O)N2CCc3cc(OC)c(OC)cc3C2COc2ccccc2OC)cc1 (stereo not given) | -18 | -3 | 5 | 0 | 6

Screening results (PubChem BioAssay)
